The term AC50 denotes the concentration at which the activity in the assay is half-maximal.

Values joined by “and” are separate entries in the source; they are usually repeats but may differ in a detail not shown here. Equal entries are not always repeated. In all, about 16,000 compounds went through this assay and about 5,800 (36%) were called active. Another 23% or so got no clear call; they are omitted. Calls come from the whole dose curve; as a rule, active = well fitted curve in the direction sought with a large enough effect; inconclusive = small, poorly fitted or top-dose-only effect, or effect the other way; inactive = no such curve, though single readings can be large or run the other way. Some of the results follow. A structure can be active in one record and inactive in another.

The values below come from PubChem BioAssay AID1851 (National Center for Advancing Translational Sciences (NCATS), 2009).
% is set by controls: 0 for no effect and ±100 for the full control effect.

Cytochrome P450 2C19 (Homo sapiens), sequence (P33261 whole entry, looked up): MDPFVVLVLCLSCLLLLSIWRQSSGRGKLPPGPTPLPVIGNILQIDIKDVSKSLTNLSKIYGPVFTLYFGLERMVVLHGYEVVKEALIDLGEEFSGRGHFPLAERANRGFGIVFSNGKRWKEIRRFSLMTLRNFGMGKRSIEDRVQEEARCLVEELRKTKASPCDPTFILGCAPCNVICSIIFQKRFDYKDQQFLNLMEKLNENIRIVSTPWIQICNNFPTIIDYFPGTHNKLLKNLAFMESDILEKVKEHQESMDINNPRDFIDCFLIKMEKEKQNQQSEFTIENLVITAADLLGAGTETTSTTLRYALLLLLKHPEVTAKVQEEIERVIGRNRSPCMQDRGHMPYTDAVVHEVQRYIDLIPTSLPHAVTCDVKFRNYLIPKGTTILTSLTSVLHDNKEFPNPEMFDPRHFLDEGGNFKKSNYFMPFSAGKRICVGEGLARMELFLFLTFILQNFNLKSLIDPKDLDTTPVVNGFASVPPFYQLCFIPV

This experiment concerns the target Cytochrome P450 2C19 (Homo sapiens) (UniProt P33261). Put plainly: Cytochrome panel assay with activity outcomes. Particulars: recombinant CYP, pro-luciferin dealkylation, luminescence, p450-cyp2c19; series mostly up to 57.1 µM; activity, negative = inhibition: at the top concentration.
Turning to `CCNC(=O)C1CC(=O)OC12CCCCC2` (stereo unspecified), the “activity, negative = inhibition” value was -10.2% (inactive). Regarding `NC(=NCc1ccc(Cl)c(Cl)c1)NC(=O)c1nc(Cl)c(N)nc1N`, the AC50 result was “inactive”. For the molecule `CCOc1ccc(-n2c(SCC(=O)Nc3ccccc3C)n[nH]c2=O)cc1`, the AC50 was 5.62 µM (active).

As to `C=C[C@@]1(C)CC(=O)[C@@]2(O)[C@@]3(C)[C@H](O)CCC(C)(C)[C@@H]3[C@H](O)[C@H](OC(C)=O)[C@]2(C)O1`, the “activity, negative = inhibition” value was -17.4% (inactive). `COc1ccc(C)cc1NC(=O)CN1CCN(S(=O)(=O)c2ccc(F)cc2)CC1`: the AC50 is 2.82 µM (active). Turning to `CN(Cc1ccco1)c1cc(-c2ccccc2C(F)(F)F)ncn1`, the AC50 is 10 µM (active). `Nc1nc(N)nc(CCCc2nc(N)nc(N)n2)n1`: the “activity, negative = inhibition” value is 103% [at 11.4 µM] (inactive).

In the case of `CN(C)c1nc(-c2ccccc2C(F)(F)F)nc2ccccc12`, the “activity, negative = inhibition” value is -29.3% (inactive). In the case of `Cc1ccc(=O)n(-c2ccccc2)c1`, the “activity, negative = inhibition” value was -31.4% (inactive). As to `COc1ccc2nc(SCC(=O)c3ccco3)[nH]c2c1`, the AC50 was 14.1 µM (active). As to `CC(C)Oc1ccc(CNC(=O)CC(c2ccccc2)c2cc(Cl)ccc2O)cc1` (stereo unspecified), the AC50 was 1.78 µM (active). As for `COc1ccc([C@@H]2CC(=O)c3c(O)cc(O[C@H]4O[C@@H](CO[C@H]5O[C@@H](C)[C@@H](O)[C@@H](O)[C@@H]5O)[C@@H](O)[C@@H](O)[C@@H]4O)cc3O2)cc1O`, the activity, negative = inhibition was 4.66% [at 25.6 µM] (inactive). With `COc1cc(Br)c(C(C)NC(=O)c2cccc(Br)c2)cc1OC` (stereo unspecified), the half-maximal activity concentration (AC50) was 2.24 µM (active). The same measure, in the same setting: next, `O=C1c2ccccc2NC(c2ccc3c(c2)OCO3)N1O` (stereo unspecified): 10 µM (active); `COc1ccc(S(=O)(=O)N2CCCN(CC(=O)Nc3ccc(OC)c(Cl)c3)CC2)cc1`: 0.0631 µM (active); `O=S(=O)(c1cccc2nsnc12)N1CCCC1`: 0.891 µM (active). Turning to `NC(N)=N/N=C\c1ccc(O)c(C(=O)O)c1`, the activity, negative = inhibition is 16.2% [at 11.4 µM] (inactive). Regarding `CC(C)C(=O)Nc1ccc(C(=O)NNC(=O)CCCOc2ccc(Cl)cc2Cl)cc1`, the AC50 was 4.47 µM (active). In the case of `O=[N+]([O-])C1=CC=C2C(=NC3(CCCCC3)N2O)C1=NC1CCCCC1`, the AC50 is 3.16 µM (active).

With `COCCNC(=O)CCn1nc(-c2ccc(Cl)cc2)ccc1=O`, the “activity, negative = inhibition” value was 3.18% (inactive). Consider `COc1cc(OC)c2c(c1)C(=O)c1cc(OC)cc(OC)c1C2=O`, for which the “activity, negative = inhibition” value is -6.51% (inactive). Consider `CC[C@]1(O)C[C@@H]2CN(CCc3c([nH]c4ccccc34)[C@](C(=O)OC)(c3cc4c(cc3OC)N(C)[C@H]3[C@](O)(C(=O)OC)[C@@H](C(=O)OC)[C@@]5(CC)C=CCN6CC[C@@]43[C@@H]65)C2)C1`, for which the “activity, negative = inhibition” value is -25.1% (inactive).

As for `c1ccc(CNc2cc(-c3ccoc3)ncn2)cc1`, the “activity, negative = inhibition” value is -42.4% (inactive).

As for `CCC(=O)Nc1nonc1-c1nc2ccccc2n1N(C(=O)CC)C(=O)CC`, the “activity, negative = inhibition” value was -13.8% (inactive). The same measure, in the same setting: then `CCC(C)NC(=O)C1CCN(C(=O)c2ccccc2)CC1` (stereo unspecified), with -14.8% (inactive); and `NN(CC(=O)O)CC(=O)O`, with 14.5% [at 11.4 µM] (inactive). `CCOC(=O)C1=C(O)/C(=C/c2cc(OC)c(OC)c(OC)c2)N=C1C`: the “activity, negative = inhibition” value was -19.3% (inactive). Same read-out and setting: next, `Nc1ccccc1N=Nc1c(S(=O)(=O)O)cc2cc(S(=O)(=O)O)cc(O)c2c1O`: -13.7% [at 11.4 µM] (inactive). Take `c1ncc(-c2ccc3c(c2)OCO3)c(NCCc2cnc[nH]2)n1`: the AC50 is 0.0398 µM (active). For the molecule `O=C(c1cnccn1)N1CCC2(CCCN(c3ccccc3)C2)CC1`, the AC50 was 0.501 µM (active). Still for that read-out and setting: next, `CCOC(=O)Nc1ccc(C(=O)Oc2ccccc2)c(O)c1`: 3.55 µM (active).

As for `COc1ccc(-c2nc3cnc(N4CCNCC4)nc3n(Cc3cccs3)c2=O)cc1`, the “activity, negative = inhibition” value was -34.1% (inactive). In the case of `COc1ccc(COC(=O)N/N=C2/C[C@@H](O)[C@@H](O)[C@@H]3[C@@H]4C(=O)N(C(C)(C)C)C(=O)[C@H]4CC[C@@H]23)cc1`, the activity, negative = inhibition is 1.08% [at 11.4 µM] (inactive). For `O=C(CN1C(=O)C2C3C=CC(C3)C2C1=O)Nc1ccc2c(c1)OCCO2` (stereo unspecified), the “activity, negative = inhibition” value was -37.3% (inactive). On the same count and under the same terms, next, `COc1ccc(-c2c(C)oc3c(CN4CCN(CCO)CC4)c(O)ccc3c2=O)cc1OC`: -21.7% (inactive). Consider `CCNS(=O)(=O)c1ccc(NC(=O)c2cc(C(F)(F)F)nn2C)cc1`, for which the “activity, negative = inhibition” value was -28.8% (inactive). Regarding `O=C(c1cccc(F)c1)N1CCC[C@@]2(CCN(Cc3nccs3)C2)C1`, the AC50 was 2.51 µM (active). Consider `CN(C)CCCN1c2ccccc2C(C)(C)c2ccccc21`, for which the activity, negative = inhibition is 1.8% [at 11.4 µM] (inactive). For the molecule `COc1ccc2c(c1)c(=O)oc1c(C)c(OCC(=O)N3CCc4ccccc4C3)ccc12`, the AC50 is 0.398 µM (active). For `Cc1cccc(C)c1NC(=O)CS(=O)CC(=O)NCCCc1ccccc1` (stereo unspecified), the “activity, negative = inhibition” value was -22.3% (inactive). As for `COc1ccccc1N1CCN(CCCNc2cc(=O)n(C)c(=O)n2C)CC1`, the AC50 result is “inactive and 7.94 µM (active)”. As to `CCc1ccc(OCC(=O)Nc2ccc(-c3nc4ccccc4o3)c(O)c2)cc1`, the AC50 result was “inactive”.

Regarding `COc1ccc(NC(=O)CN(C)S(=O)(=O)c2ccc(Cl)cc2)c([N+](=O)[O-])c1`, the AC50 is 8.91 µM (active).

In the case of `Cc1ccccc1-c1nc(N(C)Cc2ccco2)c2ccccc2n1`, the AC50 was 10 µM (active). For the molecule `CCc1nnc(SCc2ccc(OC(C)C)cc2)n1N`, the AC50 is 10 µM (active).

As to `Cc1ccc(C(=O)O/N=C\c2ccc(N3CCCCC3)c([N+](=O)[O-])c2)cc1`, the AC50 was 1.58 µM (active).
